Inconclusive results are not listed. Activity calls are given as the source filed them. Unless noted, the call rests on the fitted dose curve; in most records, active means well fitted curve in the direction sought with a large enough effect in the repeat runs; inconclusive means weak or mixed curves; inactive means no such curve, though single readings can be large; an effect the other way counts as inactive or inconclusive.
Key:
[1] = target: Luciferin 4-monooxygenase (Photinus pyralis) (UniProt P08659); experiment: qHTS assay to identify small molecule inhibitors of firefly luciferase (AID 1224835); further: nearly all actives have a fitted effect of over 25% in size; further: potency means the concentration at half of the fitted maximal effect; on activity change, negative = inhibition: series mostly up to about 120 µM
Sequence of Luciferin 4-monooxygenase (Photinus pyralis) (P08659 whole entry, looked up): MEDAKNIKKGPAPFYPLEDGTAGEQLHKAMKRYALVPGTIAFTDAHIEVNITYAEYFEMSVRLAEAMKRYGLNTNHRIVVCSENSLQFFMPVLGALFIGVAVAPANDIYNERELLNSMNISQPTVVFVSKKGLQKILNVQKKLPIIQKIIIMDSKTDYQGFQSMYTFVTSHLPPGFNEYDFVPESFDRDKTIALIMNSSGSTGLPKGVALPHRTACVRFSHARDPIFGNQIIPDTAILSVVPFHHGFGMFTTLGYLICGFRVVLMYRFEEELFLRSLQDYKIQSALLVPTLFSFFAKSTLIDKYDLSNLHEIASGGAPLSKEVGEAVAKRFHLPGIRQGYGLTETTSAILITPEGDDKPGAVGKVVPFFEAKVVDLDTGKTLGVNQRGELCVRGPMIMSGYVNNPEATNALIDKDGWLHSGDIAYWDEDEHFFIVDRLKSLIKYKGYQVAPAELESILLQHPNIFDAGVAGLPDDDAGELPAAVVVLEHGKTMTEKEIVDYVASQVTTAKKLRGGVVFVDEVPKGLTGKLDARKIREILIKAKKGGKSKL
Outline: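 Biochemical qHTS: compounds run as interplate titrations against purified firefly enzyme, with D-luciferin and ATP each at its KM concentration. Light output recorded by CCD imaging.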

[2] = qHTS assay to identify small molecule agonists of the constitutive androstane receptor (CAR) signaling pathway - cell viability counter screen (AID 1224836); further: nearly all actives have a fitted effect of over 45% in size; further: potency means the concentration at half of the fitted maximal effect; on viability change, negative = cytotoxic: series mostly up to about 92 µM
Outline: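 Compound titrations (15 concentrations) went onto HepG2-CYP2B6-hCAR cells 4 h after seeding, alongside PK11195 at a final 0.75 uM; a 23 h, 37 C/5% CO2 incubation preceded CellTiter-Fluor viability measurement.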

[3] = qHTS assay to identify small molecule antagonists of the constitutive androstane receptor (CAR) signaling pathway - cell viability counter screen (AID 1224837); further: nearly all actives have a fitted effect of over 45% in size; further: potency means the concentration at half of the fitted maximal effect; on activity change, negative = cytotoxicity: series mostly up to about 92 µM
Outline: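 Cells are seeded, rested 4 hr at 37 C/5% CO2, dosed with compound (15-point series) and 50 nM CITCO, incubated a further 23 hr, and then CellTiter-Fluor reagent is added before fluorescence is read. The line is HepG2 with stable hCAR and CYP2B6-2.2kb.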

[4] = target: Nuclear receptor subfamily 1 group I member 3 (Homo sapiens) (UniProt Q14994); experiment: qHTS assay to identify small molecule antagonists of the constitutive androstane receptor (CAR) signaling pathway (AID 1224838);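 further: HepG2 cells stably expressing hCAR with CYP2B6 luciferase reporter stimulated by CITCO; nearly all actives have a fitted effect of over 40% in size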
Sequence of Nuclear receptor subfamily 1 group I member 3 (Homo sapiens) (Q14994 whole entry, looked up): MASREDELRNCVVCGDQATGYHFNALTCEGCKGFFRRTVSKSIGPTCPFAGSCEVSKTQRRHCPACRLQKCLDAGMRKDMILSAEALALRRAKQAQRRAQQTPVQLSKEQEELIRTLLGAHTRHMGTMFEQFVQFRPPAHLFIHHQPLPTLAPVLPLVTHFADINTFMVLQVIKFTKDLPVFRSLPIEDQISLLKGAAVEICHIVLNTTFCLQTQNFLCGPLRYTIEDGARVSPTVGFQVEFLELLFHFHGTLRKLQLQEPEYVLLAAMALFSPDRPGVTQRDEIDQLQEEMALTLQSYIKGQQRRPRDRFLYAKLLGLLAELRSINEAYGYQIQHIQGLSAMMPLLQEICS
Outline: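 Luminescence from a CYP2B6-2.2kb promoter reporter in hCAR-expressing HepG2 cells reflects CAR signaling. Cells received compounds at 15 concentrations and 50 nM CITCO (final), then incubated 24 h at 37 C/5% CO2.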

[5] = target: Nuclear receptor subfamily 1 group I member 3 (Homo sapiens) (UniProt Q14994); experiment: qHTS assay to identify small molecule agonists of the constitutive androstane receptor (CAR) signaling pathway (AID 1224839); further: nearly all actives have a fitted effect of over 15% in size; further: potency means the concentration at half of the fitted maximal effect;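 on activation: HepG2 cells stably carrying human CAR and a CYP2B6 luciferase reporter; series mostly up to about 92 µM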
Outline: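 In this screen, CAR-driven CYP2B6 promoter activity is measured by luminescence in HepG2-CYP2B6-hCAR cells after 24 h with test compounds and 0.75 uM PK11195 (final concentration).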

[6] = qHTS assay to identify small molecule antagonists of the estrogen related receptor signaling pathway with the pleiotropic PPARgamma coactivator (PGC) from Tox21 10K library - cell viability counter screen (AID 1224840; active means well fitted cell-killing curve with a large enough effect in the repeat runs, not every such curve was filed as active; further: nearly all actives have a fitted effect of over 40% in size)
Outline: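 Cell viability is measured by CellTiter-Fluor fluorescence in PGC/ERR cells that receive compounds after a 6-hour attachment period and are then incubated 17.5 hours at 37 C.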

[7] = qHTS assay to identify small molecule antagonists of the estrogen related receptor signaling pathway with the pleiotropic PPARgamma coactivator (PGC) from Tox21 10K library (AID 1224841; call rule not given here; further: actives are mostly falling curves and most rising ones were filed inactive; nearly all actives have a fitted effect of over 50% in size; further: potency means the concentration at half of the fitted maximal effect; on activity, negative = inhibition: series mostly up to about 92 µM)
Outline: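 Cells stably carrying the PGC/ERR reporter, seeded at 2,000 per well, received pin-transferred compounds 6 h post-plating. Exposure lasted 18 h at 37 C. Signal: One-Glo luminescence.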

[8] = qHTS assay to identify small molecule agonists of the estrogen related receptor signaling pathway with the pleiotropic PPARgamma coactivator (PGC) from Tox21 10K library (AID 1224842); further: nearly all actives have a fitted effect of over 15% in size
Outline: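 PGC/ERR reporter cell line, 2,000 cells per well, incubated 6 h at 37 C before 23 nL compound in DMSO was added. After 18 h at 37 C, One-Glo luminescence read following 30 min at room temperature.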

[9] = qHTS assay to identify small molecule agonists of the hypoxia (HIF-1) signaling pathway - cell viability counter screen (AID 1224844; calls by dose curve; further: nearly all actives have a fitted effect of over 50% in size; further: potency means the concentration at half of the fitted maximal effect)
Outline: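 Viability counter screen: HRE-bla ME-180 cells plated 5 hrs before compound addition, treated 17 hrs at 37C and 5% CO2, then CellTiter-Glo added after the FRET reporter read; luminescence after 30 min.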

[10] = target: Thyrotropin receptor (Homo sapiens) (UniProt P16473); experiment: qHTS assay to identify small molecule agonists of the thyroid stimulating hormone receptor (TSHR) signaling pathway (AID 1224843; calls by dose curve; further: nearly all actives have a fitted effect of over 45% in size)
Sequence of Thyrotropin receptor (Homo sapiens) (P16473 whole entry, looked up): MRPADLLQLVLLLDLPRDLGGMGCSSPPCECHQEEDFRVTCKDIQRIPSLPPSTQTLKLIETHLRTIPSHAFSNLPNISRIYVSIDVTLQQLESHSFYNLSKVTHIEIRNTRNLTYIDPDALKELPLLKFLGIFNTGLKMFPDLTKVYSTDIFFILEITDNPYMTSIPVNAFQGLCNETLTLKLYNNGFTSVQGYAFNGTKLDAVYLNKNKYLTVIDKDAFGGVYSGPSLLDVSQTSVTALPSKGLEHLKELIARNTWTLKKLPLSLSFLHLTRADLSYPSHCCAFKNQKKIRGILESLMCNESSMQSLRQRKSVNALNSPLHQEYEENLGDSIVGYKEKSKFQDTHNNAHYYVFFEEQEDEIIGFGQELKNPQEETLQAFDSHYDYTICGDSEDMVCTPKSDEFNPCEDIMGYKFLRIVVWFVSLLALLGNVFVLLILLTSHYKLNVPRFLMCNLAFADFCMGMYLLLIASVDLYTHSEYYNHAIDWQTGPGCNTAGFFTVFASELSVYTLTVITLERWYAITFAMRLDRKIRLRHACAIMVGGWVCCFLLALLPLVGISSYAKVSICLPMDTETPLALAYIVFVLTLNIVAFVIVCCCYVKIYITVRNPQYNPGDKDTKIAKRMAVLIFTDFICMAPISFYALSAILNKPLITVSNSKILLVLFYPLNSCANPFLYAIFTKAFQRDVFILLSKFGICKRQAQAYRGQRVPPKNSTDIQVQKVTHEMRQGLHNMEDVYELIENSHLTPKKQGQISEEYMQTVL
Outline: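 HEK293/TSHR, 800 cells/well; cpd 30 min RT; add cAMP-d2 + anti-cAMP-cryptate, 1 h RT; fluorescence read on plate reader. 15-pt titration, n=3.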
On the % scale 0 is the no-effect control and ±100 the full control effect.

CCOc1ccc(N)c([N+](=O)[O-])c1
inactive: Potency [1] | Potency [2] | Potency [3] | Potency [4] | Potency [5] | Potency [6] | Potency [7] | Potency [8] | Potency [9]

CN(C)CCCN1c2ccccc2Sc2ccccc21
inactive: Potency [1] | Potency [2] | Potency [3] | Potency [4] | Potency [5] | Potency [6] | Potency [7] | Potency [8]

CC1=CC[C@H](C(C)C)C=C1
inactive: Potency [1] | Potency [2] | Potency [3] | Potency [4] | Potency [5] | Potency [6] | Potency [9]

CC(C)(CO)[N+](=O)[O-]
inactive: Potency [1] | Potency [2] | Potency [3] | Potency [4] | Potency [5] | Potency [6] | Potency [9]

CC(=O)OC[C@H]1O[C@@H](n2ncc(=O)[nH]c2=O)[C@H](OC(C)=O)[C@@H]1OC(C)=O
inactive: Potency [1] | Potency [2] | Potency [3] | Potency [4] | Potency [5] | Potency [6] | Potency [10] | Potency [9]

C[C@H](CCC(=O)O)[C@H]1CC[C@H]2[C@@H]3CC[C@@H]4C[C@H](O)CC[C@]4(C)[C@H]3C[C@H](O)[C@]12C
inactive: Potency [1] | Potency [2] | Potency [3] | Potency [4]

c1cc(CCCc2ccncc2)ccn1
inactive: Potency [1] | Potency [2] | Potency [3] | Potency [4] | Potency [5] | Potency [6] | Potency [8] | Potency [10] | Potency [9]

CN(C)c1ccc(C(c2ccccc2)c2ccc(N(C)C)cc2)cc1
active: Potency [7] 27.3 µM
inactive: Potency [1] | Potency [2] | Potency [3] | Potency [4] | Potency [5] | Potency [6] | Potency [8] | Potency [10] | Potency [9]

Nc1cccc([N+](=O)[O-])c1
inactive: Potency [1] | Potency [2] | Potency [3] | Potency [4] | Potency [5] | Potency [6] | Potency [7] | Potency [8] | Potency [9]

CCC(=O)O[C@]1(C(=O)CCl)[C@@H](C)C[C@H]2[C@@H]3CCC4=CC(=O)C=C[C@]4(C)[C@@]3(F)[C@@H](O)C[C@@]21C
inactive: Potency [1] | Potency [2] | Potency [3] | Potency [4] | Potency [5] | Potency [6] | Potency [7] | Potency [8] | Potency [10]

C[C@H]1C[C@H]2[C@@H]3CCC4=CC(=O)C=C[C@]4(C)[C@@]3(Cl)[C@@H](O)C[C@]2(C)[C@@]1(O)C(=O)CO
inactive: Potency [1] | Potency [2] | Potency [3] | Potency [4] | Potency [5] | Potency [6] | Potency [8] | Potency [10]

CC(CC=O)c1ccccc1 (stereo unspecified)
inactive: Potency [1] | Potency [2] | Potency [3] | Potency [4] | Potency [5] | Potency [6] | Potency [10] | Potency [9]

C#CCN(C)CCCOc1ccc(Cl)cc1Cl
inactive: Potency [2] | Potency [3] | Potency [4] | Potency [6] | Potency [9]
active: Potency [1] 15.5 µM | Potency [5] 26.6 µM

CN1Cc2cc(C(=O)N3CCC(C4CCNCC4)CC3)ccc2NC(CC(=O)O)C1=O (stereo unspecified)
inactive: Potency [1] | Potency [2] | Potency [3] | Potency [4] | Potency [5] | Potency [7] | Potency [8] | Potency [10] | Potency [9]

Nc1cc(C(=O)O)c(O)c(S(=O)(=O)O)c1
inactive: Potency [1] | Potency [2] | Potency [3] | Potency [4] | Potency [5] | Potency [6] | Potency [7] | Potency [8] | Potency [10] | Potency [9]

O=C(c1ccc(F)cc1)C1CCN(CCn2c(=S)[nH]c3ccccc3c2=O)CC1
inactive: Potency [1] | Potency [2] | Potency [3] | Potency [4] | Potency [5] | Potency [8] | Potency [10]
active: Potency [7] 26.6 µM | Potency [9] 21.3 µM

C=C(C)C(=O)OCCO
inactive: Potency [1] | Potency [2] | Potency [3] | Potency [4] | Potency [5] | Potency [6] | Potency [10] | Potency [9]

Cc1c(N)cccc1[N+](=O)[O-]
inactive: Potency [1] | Potency [2] | Potency [3] | Potency [4] | Potency [5] | Potency [6] | Potency [7] | Potency [8] | Potency [10] | Potency [9]

C#Cc1cccc(Nc2ncnc3cc(OCCOC)c(OCCOC)cc23)c1
inactive: Potency [1] | Potency [2] | Potency [3] | Potency [4] | Potency [6] | Potency [8] | Potency [10] | Potency [9]
active: Potency [5] 7.5 µM | Potency [7] 8.41 µM

CCN(CC)CCOC(=O)C(Cc1cccc2ccccc12)CC1CCCO1 (stereo unspecified)
inactive: Potency [1] | Potency [2] | Potency [3] | Potency [4] | Potency [5] | Potency [6] | Potency [10] | Potency [9]

COc1ccc(S(=O)(=O)N2C(=O)[C@@](c3ccccc3OC)(N3C[C@H](O)C[C@H]3C(=O)N(C)C)c3cc(Cl)ccc32)c(OC)c1
active: Potency [2] 30.6 µM | Potency [3] 24.3 µM
inactive: Potency [1] | Potency [4]

Brc1c2ccccc2c(Br)c2ccccc12
inactive: activity change, negative = inhibition [1] 2.43% [at 10.5 µM] | viability change, negative = cytotoxic [2] 3.16% [at 8.39 µM] | activity change, negative = cytotoxicity [3] 6.42% [at 8.39 µM] | activity, negative = inhibition [4] 22.1% [at 8.39 µM] | activation [5] 11.6% [at 8.39 µM] | viability change, negative = cytotoxic [6] 6.16% [at 8.39 µM] | activity, negative = inhibition [7] 52.5% [at 8.39 µM] | activation [8] 2.94% [at 8.39 µM] | activation [10] -2.14% [at 8.39 µM] | activity change, negative = cytotoxicity [9] -13.7% [at 6.97 µM]

Source: PubChem BioAssay (Tox21)
